The source of these data is the supplement of paper PMC4954754.

Each structure is given as a SMILES string. Values joined by “and” are separate entries in the source; they are usually repeats but may differ in a detail not shown here. Equal values may be shown once. ± gives the uncertainty stated by the source.

The assay concerns HEK293T-Rex ERSE-FLuc. Nature of the assay: ERSE-FLuc reporter activation, triplicate confirmation, relative to 500 nM thapsigargin (% of thapsigargin); higher = stronger ATF6/ERSE reporter activation. The note with it: 6.8 µM; 18 h; screen: confirmation. The protocol:
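HEK293T-Rex cells stably expressing the ERSE-firefly luciferase (BiP promoter, ATF6-preferring) or XBP1-splicing Renilla luciferase (IRE1/XBP1s) reporter, 1536-well plates, compound at 6.8 µM for 18 hr at 37 °C; luminescence read […] and expressed as % activation = 100*(compound - median DMSO)/(median 500 nM thapsigargin - median DMSO). Primary screen was single-pass; confirmation screen in triplicate (mean ± SD).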
`CNc1ccc2oc(C[C@H]3O[C@@]4(CC[C@H]3C)O[C@H]([C@H](C)C(=O)c3ccc[nH]3)[C@H](C)C[C@H]4C)nc2c1C(=O)O` registered an ERSE-FLuc reporter activation of 63.9 ± 3.1.
Turning to `CC(=O)NC1C(OC2OC(CC(O)C3OC(n4ccc(=O)[nH]c4=O)C(O)C3O)C(O)C(O)C2NC(=O)/C=C\CCCCCCCCCC(C)C)OC(CO)C(O)C1O` (stereo not given), the ERSE-FLuc reporter activation is 162 ± 5.7.
The compound `O=C(CCCN1CCC2(CC1)C(=O)N(Cc1cccc(F)c1)CN2c1ccccc1)c1ccc(F)cc1` came in with an ERSE-FLuc reporter activation of 215 ± 16.
The figure for `O=C(CCCN1CCC2(CC1)C(=O)NCN2c1ccccc1)c1ccc(F)cc1` is 163 ± 21.
On to `C/C=C(/C)C(=O)O[C@H]1C(C)=C2[C@H]([C@@H]1OC(=O)CCCCCCC)[C@@](C)(OC(C)=O)C[C@H](OC(=O)CCC)[C@@]1(O)[C@H]2OC(=O)[C@@]1(C)O`, for which the ERSE-FLuc reporter activation is 109 and 88.
